For test [1], the target named is Serine/threonine-protein kinase MARK2 (Homo sapiens) (UniProt Q7KZI7). The settings on record: at 1 µM.
Test [2] addresses PAS domain-containing serine/threonine-protein kinase (Homo sapiens) (UniProt Q96RG2). The settings on record: at 0.1 µM.
For test [3] the target is unchanged. The settings on record: at 1 µM.
The target in test [4] is Phosphorylase b kinase gamma catalytic chain, skeletal muscle/heart isoform (Homo sapiens) (UniProt Q16816). The settings on record: at 0.1 µM.
Chain of Phosphorylase b kinase gamma catalytic chain, skeletal muscle/heart isoform (Homo sapiens) (Q16816 whole entry, looked up, canonical isoform): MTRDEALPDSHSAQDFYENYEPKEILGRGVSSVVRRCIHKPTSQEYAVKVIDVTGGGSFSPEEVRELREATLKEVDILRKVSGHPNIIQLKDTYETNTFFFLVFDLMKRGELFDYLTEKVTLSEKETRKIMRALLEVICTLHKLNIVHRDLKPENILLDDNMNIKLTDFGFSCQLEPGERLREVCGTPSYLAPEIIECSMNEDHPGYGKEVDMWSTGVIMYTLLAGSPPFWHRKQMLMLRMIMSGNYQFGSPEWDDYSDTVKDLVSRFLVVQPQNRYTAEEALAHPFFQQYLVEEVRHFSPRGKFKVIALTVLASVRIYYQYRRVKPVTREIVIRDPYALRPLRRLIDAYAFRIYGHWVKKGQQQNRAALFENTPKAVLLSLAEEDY
For test [5] the target is unchanged. The settings on record: at 1 µM.
The target of test [6] is T1, Phosphorylase b kinase gamma catalytic chain, liver/testis isoform (Homo sapiens) (UniProt P15735).
T1 sequence (whole entry): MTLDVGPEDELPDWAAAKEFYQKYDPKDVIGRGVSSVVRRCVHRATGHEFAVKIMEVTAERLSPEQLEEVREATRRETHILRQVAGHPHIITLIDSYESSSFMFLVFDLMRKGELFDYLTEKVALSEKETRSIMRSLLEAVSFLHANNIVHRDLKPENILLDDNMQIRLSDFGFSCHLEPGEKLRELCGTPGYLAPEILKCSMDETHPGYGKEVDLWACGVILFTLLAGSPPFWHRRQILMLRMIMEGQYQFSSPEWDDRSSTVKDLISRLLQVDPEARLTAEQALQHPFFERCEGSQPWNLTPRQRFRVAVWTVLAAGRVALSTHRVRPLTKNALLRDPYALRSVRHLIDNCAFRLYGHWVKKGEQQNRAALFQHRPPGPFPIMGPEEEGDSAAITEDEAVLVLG
Conditions: at 0.1 µM.

For test [7], the target named is T1, Phosphorylase b kinase gamma catalytic chain, liver/testis isoform (Homo sapiens). Conditions: at 1 µM.
The target of test [8] is Serine/threonine-protein kinase pim-1 (Homo sapiens) (UniProt P11309). Conditions: at 0.1 µM.
Chain of Serine/threonine-protein kinase pim-1 (Homo sapiens) (P11309 whole entry, looked up): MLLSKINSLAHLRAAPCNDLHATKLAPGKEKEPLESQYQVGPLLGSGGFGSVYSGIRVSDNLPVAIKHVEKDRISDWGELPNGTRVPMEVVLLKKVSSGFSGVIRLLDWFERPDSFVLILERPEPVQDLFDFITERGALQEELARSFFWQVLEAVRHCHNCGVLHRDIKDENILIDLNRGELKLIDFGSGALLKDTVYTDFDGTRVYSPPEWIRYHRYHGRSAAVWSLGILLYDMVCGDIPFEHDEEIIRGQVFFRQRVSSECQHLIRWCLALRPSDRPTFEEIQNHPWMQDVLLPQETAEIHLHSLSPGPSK
Test [9] has the same target. Conditions: at 1 µM.
Test [10] has as its target Serine/threonine-protein kinase pim-2 (Homo sapiens) (UniProt Q9P1W9). The settings on record: at 0.1 µM.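 Also: reported value is the mean percent inhibition of PIM2, measured in the GSK PKIS kinase inhibitor set screen.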

Structures are written as SMILES.

Chain of PAS domain-containing serine/threonine-protein kinase (Homo sapiens) (Q96RG2 whole entry, the tested form may be a part): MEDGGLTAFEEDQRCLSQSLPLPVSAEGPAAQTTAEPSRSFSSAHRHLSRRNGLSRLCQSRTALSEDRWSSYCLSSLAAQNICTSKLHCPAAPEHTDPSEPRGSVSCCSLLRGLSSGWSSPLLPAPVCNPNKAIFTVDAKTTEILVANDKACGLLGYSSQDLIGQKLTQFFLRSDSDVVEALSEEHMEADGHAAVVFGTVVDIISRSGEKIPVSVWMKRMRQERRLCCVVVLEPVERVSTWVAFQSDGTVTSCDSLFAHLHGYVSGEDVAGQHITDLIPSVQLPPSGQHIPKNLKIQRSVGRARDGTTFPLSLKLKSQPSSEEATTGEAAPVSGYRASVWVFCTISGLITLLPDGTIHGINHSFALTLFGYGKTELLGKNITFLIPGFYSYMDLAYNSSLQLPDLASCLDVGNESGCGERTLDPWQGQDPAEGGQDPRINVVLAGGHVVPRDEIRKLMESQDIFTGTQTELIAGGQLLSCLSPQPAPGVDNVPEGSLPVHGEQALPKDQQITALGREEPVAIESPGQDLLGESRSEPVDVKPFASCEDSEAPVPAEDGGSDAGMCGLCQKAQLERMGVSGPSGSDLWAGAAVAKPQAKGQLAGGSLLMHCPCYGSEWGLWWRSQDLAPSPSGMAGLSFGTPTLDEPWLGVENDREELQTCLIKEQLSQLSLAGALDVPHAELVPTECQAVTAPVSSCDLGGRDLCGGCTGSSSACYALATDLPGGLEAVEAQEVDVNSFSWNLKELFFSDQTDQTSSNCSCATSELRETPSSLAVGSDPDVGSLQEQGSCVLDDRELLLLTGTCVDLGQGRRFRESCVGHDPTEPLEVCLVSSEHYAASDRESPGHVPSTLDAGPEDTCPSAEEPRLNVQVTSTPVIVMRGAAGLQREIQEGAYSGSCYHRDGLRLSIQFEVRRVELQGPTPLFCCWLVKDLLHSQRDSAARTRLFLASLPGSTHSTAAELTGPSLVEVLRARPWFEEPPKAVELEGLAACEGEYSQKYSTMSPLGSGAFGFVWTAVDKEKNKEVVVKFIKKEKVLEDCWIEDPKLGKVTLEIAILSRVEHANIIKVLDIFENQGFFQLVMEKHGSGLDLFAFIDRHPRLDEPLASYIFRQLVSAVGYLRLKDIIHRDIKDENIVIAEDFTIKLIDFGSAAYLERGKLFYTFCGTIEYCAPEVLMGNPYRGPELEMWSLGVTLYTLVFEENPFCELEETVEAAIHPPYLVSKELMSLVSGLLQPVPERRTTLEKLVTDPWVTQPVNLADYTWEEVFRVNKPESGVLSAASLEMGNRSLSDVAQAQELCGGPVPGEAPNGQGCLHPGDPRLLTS
Chain of Serine/threonine-protein kinase MARK2 (Homo sapiens) (Q7KZI7 whole entry, the tested form may be a part): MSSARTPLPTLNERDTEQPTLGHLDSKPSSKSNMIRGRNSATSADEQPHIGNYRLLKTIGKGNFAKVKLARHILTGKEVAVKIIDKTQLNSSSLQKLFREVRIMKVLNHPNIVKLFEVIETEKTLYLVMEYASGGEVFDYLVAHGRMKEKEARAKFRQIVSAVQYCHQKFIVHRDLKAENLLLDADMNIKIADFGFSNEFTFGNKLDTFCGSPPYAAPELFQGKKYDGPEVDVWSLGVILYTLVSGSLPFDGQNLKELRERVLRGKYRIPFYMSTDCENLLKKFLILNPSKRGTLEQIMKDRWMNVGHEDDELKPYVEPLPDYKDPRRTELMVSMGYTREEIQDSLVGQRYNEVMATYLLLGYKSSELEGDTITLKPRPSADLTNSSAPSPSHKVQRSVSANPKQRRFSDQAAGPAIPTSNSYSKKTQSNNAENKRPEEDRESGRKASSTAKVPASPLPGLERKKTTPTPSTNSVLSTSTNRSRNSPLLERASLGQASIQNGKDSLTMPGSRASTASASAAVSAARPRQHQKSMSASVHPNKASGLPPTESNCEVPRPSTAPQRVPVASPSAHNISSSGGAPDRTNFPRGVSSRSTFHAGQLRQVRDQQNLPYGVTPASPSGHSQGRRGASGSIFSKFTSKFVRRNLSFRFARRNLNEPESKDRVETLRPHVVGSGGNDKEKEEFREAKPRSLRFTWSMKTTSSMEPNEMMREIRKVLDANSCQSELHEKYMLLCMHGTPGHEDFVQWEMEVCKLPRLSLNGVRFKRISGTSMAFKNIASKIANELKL
Chain of Serine/threonine-protein kinase pim-2 (Homo sapiens) (Q9P1W9 whole entry, looked up): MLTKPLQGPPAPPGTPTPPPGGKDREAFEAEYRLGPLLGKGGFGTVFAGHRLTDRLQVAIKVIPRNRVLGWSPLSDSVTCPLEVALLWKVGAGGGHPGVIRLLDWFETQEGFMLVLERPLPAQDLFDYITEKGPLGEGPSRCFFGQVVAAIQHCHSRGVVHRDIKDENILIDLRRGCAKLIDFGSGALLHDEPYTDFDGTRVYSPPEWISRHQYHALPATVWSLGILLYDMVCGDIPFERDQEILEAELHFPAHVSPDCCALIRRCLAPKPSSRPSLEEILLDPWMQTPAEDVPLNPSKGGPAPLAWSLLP

In the case of `N#Cc1c(NC(=O)c2ccc(F)cc2)sc2c1CCCC2`, the inhibition in test [1] is 0%; in test [2], -0.36%; in test [3], 0.96%; in test [4] it was 1.21%; in test [5], 2.76%; in test [6], 1%. Further, the inhibition in test [7] was 1.36%; in test [8], -1.04%; in test [9], -0.95%; in [10], -0.39%.
With `O=C(Nc1n[nH]c2cc(-c3ccc(F)cc3)ccc12)C1CC1`, the inhibition is 2.24% in test [1]; -0.52% in test [2]; -1.02% in test [3]; 3.89% in [4]; 6.4% in [5]; 6.96% in test [6]. Moreover, the inhibition in [7] is 2.35%; in test [8] it was 0.88%; in [9], 3.11%; in test [10], -0.18%.
`NC(=O)c1sc(-n2cnc3ccc(C(F)(F)F)cc32)cc1OCc1ccccc1Br`: the inhibition in test [1] is -0.94%; in test [2], -1.22%; in test [3], -1.68%; in test [4], 4.21%; in [5] it was 7.92%; in test [6] it was 5.06%. The inhibition in [7] is 4.43%; in test [8], -0.41%; in [9], 2.03%; in test [10] it was -0.42%.
As to `O=S(=O)(CCNCc1ccc(-c2ccc3ncnc(Nc4ccc(OCc5cccc(F)c5)c(Cl)c4)c3c2)o1)c1ccccc1`, the inhibition was -0.14% in test [1]; -0.06% in test [2]; 0.32% in test [3]; 5.41% in [4]; 9.29% in test [5]; 7.91% in test [6]. The inhibition was 7.71% in test [7], -0.13% in test [8], 1.9% in [9] and 0.44% in test [10].
Take `O=C(O[C@H]1CN[C@H](C#Cc2cc3ncnc(Nc4ccc(Cc5ccccc5)cc4)c3s2)C1)N1CCOCC1`: the inhibition in [1] was found to be 0.4%; in test [2], 0.94%; in [3], 0.47%; in test [4] it was 3.11%; in [5] it was 3.13%; in test [6] it was 3.27%. Further, the inhibition turned out to be 2.45% in [7], 1.81% in test [8], 0.55% in [9] and 0.21% in test [10].
Take `CCN(CC)S(=O)(=O)c1ccc(OC)c(Nc2ncc(-c3ccccc3)o2)c1`: the inhibition in [1] is 0.33%; in test [2], 1.24%; in [3], 1.76%; in test [4], -0.59%; in [5] it was 12.3%; in test [6] it was 2.23%. Besides, the inhibition in [7] was 2.3%; in [8] it was 1.35%; in [9], 0.97%; in test [10] it was -0.31%.
As to `COc1cccc(-c2c[nH]c3c(N/N=C/c4ccncc4)ncnc23)c1`, the inhibition in test [1] was 5.48%; in [2] it was 0.94%; in test [3], -0.58%; in [4], 3.01%; in test [5] it was 12.1%; in test [6], 3.45%. Moreover, the inhibition in test [7] was 1.52%; in test [8] it was 1.65%; in test [9], 5.38%; in test [10], -0.12%.
As to `CC1=C(C(=O)Nc2cc(Cl)c3[nH]ncc3c2)C(c2ccc(C(F)(F)F)cc2)CC(=O)N1` (stereo not given), the inhibition is 5.38% in test [1]; -0.35% in test [2]; 0.16% in test [3]; 3.83% in [4]; 6.61% in test [5]; 3.02% in test [6]. The inhibition in test [7] turned out to be 4.01%; in test [8], 0.67%; in test [9] it was 0.15%; in test [10], 0.31%.
On to `CNC(=O)c1cccc(C#Cc2cncnc2Nc2ccc(OCc3cccc(F)c3)c(Cl)c2)c1`, for which the inhibition in test [1] is -2.06%; in [2], 0.44%; in test [3], 0.79%; in test [4] it was -2.47%; in [5], 2.19%; in test [6] it was 2.39%. The inhibition in test [7] worked out at 3.44%; in test [8], 0.55%; in [9], 0.54%; in [10], 0.37%.
As for `CN1CCC(n2cnc(-c3ccc(F)cc3)c2-c2ccnc(Nc3ccccc3)n2)CC1`, the inhibition is -0.33% in [1]; -0.38% in [2]; 2.19% in test [3]; 3.44% in test [4]; 4.79% in [5]; 3.49% in test [6]. In addition, the inhibition in test [7] was 2.68%; in [8], 0.38%; in [9] it was 2.62%; in test [10], -0.56%.
`Fc1ccc(-c2nn3ccccc3c2-c2ccncc2)cc1`: the inhibition is 0.53% in test [1]; -0.17% in test [2]; -0.32% in test [3]; 2.42% in test [4]; 2.09% in [5]; 0.28% in test [6]. Moreover, the inhibition in test [7] was -0.7%; in test [8] it was -0.39%; in [9], 0.04%; in test [10], -0.3%.
For the compound `FC(F)(F)c1cccc(-c2nn3ncccc3c2-c2ccnc(Nc3ccc4c(c3)OCCO4)n2)c1`, the inhibition in test [1] is 1.86%; in [2], 0.04%; in test [3] it was -1.92%; in [4], -0.01%; in test [5], 2.06%; in test [6], 1.75%. Further, the inhibition in [7] was 0.4%; in test [8] it was 0.41%; in [9], 0.7%; in [10], -0.06%.
As to `CC(C)(CO)CNC(=O)c1ccc2c(c1)/C(=N/Nc1ccc(S(N)(=O)=O)cc1)C(=O)N2`, the inhibition is 32.2% in [1]; 1.39% in [2]; 0.43% in test [3]; 6.19% in test [4]; 29.9% in [5]; 0.52% in test [6]. Moreover, the inhibition in test [7] stood at 3.4%; in [8], 2.44%; in test [9], 18.9%; in [10], 0.31%.
As for `COc1cc2c(cc1Nc1nc(Nc3ccsc3C(N)=O)c3cc[nH]c3n1)N(C(=O)CN(C)C)CCC2(C)C`, the inhibition was 9% in test [1]; -1.55% in [2]; -1.18% in test [3]; 18.5% in [4]; 62% in test [5]; 5.83% in [6]. Further, the inhibition in test [7] turned out to be 6.91%; in [8], 68.4%; in test [9], 93.3%; in [10], 2.12%.
Turning to `COc1ccc2[nH]c3c4[nH]c5ccc(OC)cc5c4c4c(c3c2c1)C(=O)NC4=O`, the inhibition in [1] is 11.8%; in [2], -0.49%; in test [3], -1.47%; in test [4], 48.4%; in test [5] it was 73.3%; in [6], 9.06%. For the same compound, the inhibition in test [7] was 39.8%; in test [8], 28.7%; in [9], 74.2%; in test [10] it was 21.4%.
Regarding `[O-][S+]1CCN(Cc2ccc(-c3ccc4ncnc(Nc5ccc(OCc6cccc(F)c6)c(Cl)c5)c4c3)o2)CC1`, the inhibition in [1] amounted to 2.61%; in test [2], 0.34%; in [3] it was 0.46%; in [4], 5.93%; in test [5] it was 8.77%; in test [6], 7.01%. Moreover, the inhibition in test [7] was found to be 6.77%; in [8] it was 0.76%; in [9] it was 2.24%; in test [10], 0.73%.
Take `COc1ccc(-c2cc3c(N)ncnc3o2)cc1`: the inhibition in test [1] is 3.33%; in test [2], 1.26%; in test [3] it was 0.48%; in [4], 0.47%; in test [5], 2.53%; in [6], -1.54%. In addition, the inhibition in [7] is -2.23%; in [8], -1.06%; in [9], 2.3%; in [10], 0.27%.

One may read the inhibition as the change of the read-out against control, counted positive when it falls.

(Values after ChEMBL document CHEMBL1961873, “Compounds: GSK PKIS; Assays: Nanosyn kinase panel” (2012).)
